In ChEMBL document CHEMBL1201862, “PubChem BioAssay data set” (2004):
About 2,100 (0.53%) of roughly 400,000 compounds were called active. Roughly 14% stayed inconclusive and do not appear here. The rule behind the calls is not given here. The full list was thinned out, with actives kept by preference.

Target: Ataxin-2 (Homo sapiens) (UniProt Q99700)
Experiment: qHTS for Inhibitors of ATXN expression.
Format: functional

Ataxin-2 (Homo sapiens), sequence (Q99700 whole entry): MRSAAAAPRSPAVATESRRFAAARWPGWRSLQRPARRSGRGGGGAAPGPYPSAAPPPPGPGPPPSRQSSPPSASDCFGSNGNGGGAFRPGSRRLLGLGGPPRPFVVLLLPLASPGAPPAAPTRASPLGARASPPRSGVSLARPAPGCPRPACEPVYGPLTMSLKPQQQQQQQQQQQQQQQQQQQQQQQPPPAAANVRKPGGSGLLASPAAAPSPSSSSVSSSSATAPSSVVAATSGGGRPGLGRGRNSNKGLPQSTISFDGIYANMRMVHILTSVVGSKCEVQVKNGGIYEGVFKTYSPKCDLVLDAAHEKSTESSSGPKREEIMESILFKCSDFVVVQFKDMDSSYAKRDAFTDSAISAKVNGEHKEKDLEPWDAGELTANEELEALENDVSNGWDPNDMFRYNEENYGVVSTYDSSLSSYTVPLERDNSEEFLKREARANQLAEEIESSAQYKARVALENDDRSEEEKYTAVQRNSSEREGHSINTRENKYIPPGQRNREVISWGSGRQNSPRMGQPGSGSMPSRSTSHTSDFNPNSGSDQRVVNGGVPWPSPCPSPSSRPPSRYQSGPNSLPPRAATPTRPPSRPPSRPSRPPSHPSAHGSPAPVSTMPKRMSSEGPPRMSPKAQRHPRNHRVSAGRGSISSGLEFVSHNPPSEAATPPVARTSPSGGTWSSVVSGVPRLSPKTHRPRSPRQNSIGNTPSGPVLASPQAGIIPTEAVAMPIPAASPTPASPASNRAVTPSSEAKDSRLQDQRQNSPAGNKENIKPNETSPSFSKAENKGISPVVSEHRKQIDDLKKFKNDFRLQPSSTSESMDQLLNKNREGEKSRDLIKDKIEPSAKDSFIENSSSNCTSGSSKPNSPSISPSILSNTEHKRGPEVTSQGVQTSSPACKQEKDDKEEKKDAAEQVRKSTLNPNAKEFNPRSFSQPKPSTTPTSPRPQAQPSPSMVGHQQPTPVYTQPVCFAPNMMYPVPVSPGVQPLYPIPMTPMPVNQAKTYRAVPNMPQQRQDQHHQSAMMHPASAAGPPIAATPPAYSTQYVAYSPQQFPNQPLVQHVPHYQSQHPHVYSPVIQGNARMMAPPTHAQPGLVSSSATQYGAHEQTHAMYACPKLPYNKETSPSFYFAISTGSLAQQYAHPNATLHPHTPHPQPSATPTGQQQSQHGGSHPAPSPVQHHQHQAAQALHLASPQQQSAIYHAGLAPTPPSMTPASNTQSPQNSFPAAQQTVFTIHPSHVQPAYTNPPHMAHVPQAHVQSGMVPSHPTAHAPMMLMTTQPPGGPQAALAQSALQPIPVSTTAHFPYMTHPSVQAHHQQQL

Row | SMILES | Potency
1 | N=c1oc2cc(O)ccc2cc1C(=O)Nc1nc2ccccc2s1 | inactive
2 | Clc1cccc2c1CCN(Cc1nc(-c3cnccn3)no1)C2 | inactive
3 | CCc1cc(=O)oc2cc(C)cc(O)c12 | inactive
4 | Cc1ccc(NC(=O)CSc2nc3ccccc3c(=O)n2CCCN2CCCCC2)cc1C | 31.6 µM (active)
5 | CCN(CC)c1ccc2cc(-c3nnc(-c4ccccc4)o3)c(=O)oc2c1 | inactive
6 | CCN1CCN(c2cc(C)c3cc(NC(=O)CCC(=O)Nc4ccc(OC)cc4OC)ccc3n2)CC1 | inactive
7 | Cc1ccc2nc(N3C(=O)C(O)=C(C(=O)c4ccc(C)o4)C3c3cccc(O)c3)sc2c1 (stereo not drawn) | inactive
8 | COc1ccc(/C=N/n2cnc3c4cc(C)ccc4nc-3c2O)cc1CN1CCCC1 | 39.8 µM (active)
9 | COc1cc(/C=C(\CC(=O)O)c2nc3ccccc3s2)cc(OC)c1O | inactive
10 | CCn1c(=N)c(S(=O)(=O)c2ccccc2)cc2c(=O)n3ccccc3nc21 | inactive
11 | CN1CCN(c2ccc([N+](=O)[O-])c(-n3nc(-c4ccccc4)c4ccccc4c3=O)c2)CC1 | 35.5 µM (active)
12 | O=C(O)c1ccccc1N(c1ccccc1)c1ccccc1 | inactive
13 | Nc1ccc2nn(-c3ccc(F)cc3)nc2c1 | inactive
14 | COc1ccc(C(=O)N2CCOC2CNC(=O)C(=O)NCc2ccc3c(c2)OCO3)cc1 (stereo not drawn) | inactive
15 | Cc1cc2nc3c(=O)n(CCc4ccccc4)c(=O)[nH]c3nc2cc1N | inactive
16 | CCOc1ccc(CCNC(=O)C2CC(=O)N(Cc3ccc(OC)cc3)C2)cc1OCC (stereo not drawn) | inactive
17 | CCCOc1ccc(CCC(=O)N/N=C/c2ccco2)cc1 | inactive
18 | COc1ccc(NS(=O)(=O)c2cc3c(cc2C)N(C)CCO3)c(OC)c1 | inactive
19 | CC(C)(C)c1ccc(C(=O)Nc2cccc3c(=O)[nH][nH]c(=O)c23)cc1 | inactive
20 | CC1CCN(Cc2cc(=O)oc3cc(O)c(Cl)cc23)CC1 | inactive
21 | Cc1cc(O)c(C(=O)/C=C/c2c(F)c(F)c(F)c(F)c2F)c(=O)o1 | inactive
22 | COc1ccc(OC)c(C(=O)/C=C/c2cccnc2)c1 | 39.8 µM (active)
23 | COc1ccccc1[C@@H]1C(c2cccc(C)c2)=NN(c2ccccc2)[C@H]1C(=O)N1CCOC1=O | inactive

Row | SMILES | Potency
24 | CC(C)(C)OC(=O)c1c(N)n(CCCN2CCCC2=O)c2nc3ccccc3nc12 | inactive
25 | O=C1/C(=C/c2cccc(Cl)c2)CSc2sccc21 | inactive
26 | N#Cc1ccc(OCC(O)CS(=O)(=O)c2ccc(F)cc2)cc1 (stereo not drawn) | inactive
27 | COc1cccc(NC=C2C(=O)CCCC2=O)c1 | inactive
28 | C[C@@H](NC(=O)c1[nH]cnc1C(=O)N[C@@H](Cc1ccccc1)C(=O)OC(C)(C)C)c1ccccc1 | 35.5 µM (active)
29 | C=CC[C@@H](CC(=O)N(CCO)Cc1ccccc1)C(=O)N[C@H](COC(=O)[C@@H](CC=C)CC(=O)OC(C)(C)C)Cc1c[nH]c2ccccc12 | 35.5 µM (active)
30 | C=CCC[C@H](Cc1ccc(F)cc1)C(=O)OC[C@H](Cc1c[nH]c2ccccc12)NC(=O)[C@@H](CC=C)CC(=O)N(CCO)Cc1ccccc1 | 22.4 µM (active)
31 | CC(CCc1ccccc1)NC(=O)C1CCC1 (stereo not drawn) | inactive
32 | O=C(C1=C[C@@H](C2CCCCC2)C[C@@H](OCc2ccc(CO)cc2)O1)N1CCN(Cc2ccccc2)CC1 | 39.8 µM (active)
33 | Cc1nn(Cc2ccccc2)c(C)c1/C=N/NC(=O)CNc1cccc(C(F)(F)F)c1 | inactive
34 | Cc1cc(Sc2ccc([N+](=O)[O-])cn2)ccc1Br | inactive
35 | N#Cc1nc(/C=C/c2ccc(F)cc2)oc1N1CCCCCC1 | inactive
36 | CN(C)C(=O)c1cccc(-c2cccc(-c3nc(C(=O)NCc4ccccc4)cc4c3[C@@H](CCO)N([S+]([O-])C(C)(C)C)C4)c2)c1 (stereo partly drawn) | 25.1 µM (active)
37 | CC(=O)N/N=C/c1cc(C(C)C)cc(/C=N/NC(C)=O)c1O | inactive
38 | Nc1ccc2[nH]c(-c3ccc(-c4nc5cc(N)ccc5[nH]4)cc3)nc2c1 | inactive
39 | COc1cccc2oc3cc(C#CC4(O)CCCCC4)ccc3c(=O)c12 | 22.4 µM (active)
40 | CC(C)CCN1C(=O)c2cccc3c(N)ccc(c23)C1=O | inactive
41 | CCOC(=O)c1cnc2c(C)cc(Cl)cc2c1N1CCN(C)CC1 | inactive
42 | C[C@]12CCCC[C@@H]1CC[C@@H]1[C@@H]2CC[C@@]2(C)[C@H]1CC[C@@]2(O)CNCCO | inactive
43 | CC(C)(C)[S+]([O-])N1Cc2cc(C(=O)NCc3ccc4c(c3)OCO4)nc(-c3cccc(-c4cc5ccccc5o4)c3)c2[C@@H]1CCO (stereo partly drawn) | 31.6 µM (active)
44 | CC(C)NC(=O)Nc1ccc2c(c1)C(=O)N([C@H](C)CO)C[C@H](C)[C@@H](CN(C)Cc1ccc(C(F)(F)F)cc1)OCCCC[C@H](C)O2 | 20 µM (active)
45 | Oc1ccc(-c2onc3ccc(Cl)cc23)cc1 | inactive
46 | O=C1NCCCC1C(=O)N/N=C/c1ccc(Cl)cc1 (stereo not drawn) | inactive

Row | SMILES | Potency
47 | Cc1ccc(Cn2c(=O)c3c(ncn3C)n(C)c2=O)cc1 | inactive
48 | O=C(CCl)N1CCN2C(=O)c3ccccc3C12c1ccc(Cl)cc1 (stereo not drawn) | 21.2 µM (active)
49 | COc1ccccc1OCc1ccc(C(=O)NC(C)c2ccccc2)o1 (stereo not drawn) | inactive
50 | CCN(CC)CC(=O)Nc1sc(C)c(C)c1C(=O)c1ccc(C)cc1 | inactive
51 | COc1ccc(-c2nc3ccc(Cl)cn3c2Cc2cccc(F)c2)cc1OC | 39.8 µM (active)
52 | C=CCNC(=O)c1cc2c(=O)n3ccccc3nc2s1 | inactive
53 | Oc1ccc2c(c1)OCC1(O)Cc3cc(O)c(O)cc3C21 (stereo not drawn) | 39.8 µM (active)
54 | CC(C)=CCc1c2c(c3occ(-c4ccc(O)cc4)c(=O)c3c1O)C=CC(C)(C)O2 | 25.1 µM (active)
55 | O=C(Nc1cccc(S(=O)(=O)N2CCCCC2)c1)c1ccc(OCC2CCCO2)cc1 (stereo not drawn) | inactive
56 | COc1ccc(/C=C2\Oc3cc(OCC(=O)N4CCC[C@H]4C(=O)O)ccc3C2=O)c(OC)c1 | inactive
57 | CCc1ccc(/C(C)=N/NC(=O)c2ccc(-n3cnnn3)cc2)cc1 | inactive
58 | COC(=O)Cc1c(C)c2ccc3c(c2oc1=O)CN(Cc1ccccc1OC)CO3 | inactive
59 | O=C(CN1C(=O)NC2(CCCC2)C1=O)Oc1ccc2ccc(=O)oc2c1 | inactive
60 | Cc1cc(C)c(C#N)c(SCC(=O)C2CC2)n1 | inactive
61 | Cc1c(NS(=O)(=O)c2cc([N+](=O)[O-])ccc2Cl)c(=O)n(-c2ccccc2)n1C | inactive
62 | Cc1ccc2nc(N3CCN(C(=O)CCCC(=O)O)CC3)nc(-c3ccccc3)c2c1 | inactive
63 | Cc1ccccc1NS(=O)(=O)c1nnc(NC(=O)c2ccccc2C)s1 | inactive
64 | CCOc1cc(C(c2c(C)[nH]n(-c3ccccc3)c2=O)c2c(C)[nH]n(-c3ccccc3)c2=O)ccc1O | 28.2 µM (active)
65 | COc1cc(/C=C(\C#N)c2nc3ccccc3s2)ccc1OCC(=O)Nc1ccccc1 | inactive
66 | COC(=O)c1ccc(-c2sc3nc(N4CCOCC4)c4c(c3c2N)CCCC4)o1 | inactive
67 | CC(C)Cn1nc(NC(=O)c2cccc(Cl)c2)c2cc3ccccc3nc21 | inactive
68 | CCCCNc1c(-c2ccc(SC3CCCCC3)cc2)nc2cnccn12 | inactive
69 | COc1cccc(-c2ccc3c(N)c(C(=O)NCc4ccc(Cl)cc4)sc3n2)c1 | inactive

Row | SMILES | Potency
70 | Cc1cccc(CS(=O)(=O)c2ncc(Cl)c(C(=O)NCc3ccccc3)n2)c1 | 31.6 µM (active)
71 | O=S(=O)(NCc1ccccc1)c1ccc(S(=O)(=O)N2CCCC2)cc1 | inactive
72 | CS(=O)(=O)c1ccc(C(=O)OCc2nnc(-c3ccc(Cl)cc3)o2)cc1[N+](=O)[O-] | 28.2 µM (active)
73 | Cc1cc(C(=O)Nc2ccc(Cl)c(S(=O)(=O)N3CCOCC3)c2)c2ccccc2n1 | inactive
74 | CC1CCN(c2nc(Cl)nc(Nc3ccc([N+](=O)[O-])cc3)n2)CC1 | 39.8 µM (active)
75 | CCOc1cc(/C=N/NC(=O)c2ccc3c(c2)OCCO3)cc(Br)c1O | inactive
76 | Cc1ccc(-c2cn3nc(C)c(C)nc3n2)cc1 | inactive
77 | Cc1nc2nc(-c3ccc(Cl)cc3)cn2nc1C | inactive
78 | COc1cccc(-c2[nH]c(C(=O)NCC3CCCO3)cc3c4ccccc4nc2-3)c1 (stereo not drawn) | 17.8 µM (active)
79 | CCOc1ccc2nc(N3CCC(C(=O)N4CCN(c5ncccn5)CC4)CC3)sc2c1 | inactive
80 | CC(=O)N(C1=C(Cl)C(=O)c2ccccc2C1=O)C1CCCCC1 | inactive
81 | CCOc1ccc(C(=O)COC(=O)Cn2[nH]c(=O)c3ccccc3c2=O)cc1 | inactive
82 | CC(CNC(=O)c1cc(COc2ccc3ncccc3c2)on1)c1ccccc1 (stereo not drawn) | 44.7 µM (active)
83 | Cc1nc(NCC2CC2)c2nnn(Cc3ccccc3)c2n1 | inactive
84 | O=c1[nH]c(=O)c2nc(-c3ccc(Cl)cc3)cnc2[nH]1 | inactive
85 | Cc1cc(C)cc(NC(=O)COC(=O)[C@@H](NC(=O)c2ccco2)C(C)C)c1 | inactive
86 | C=CCN1C(=O)c2cccc3c(N4CCCCC4)ccc(c23)C1=O | inactive
87 | O=C(CSc1nnc(NC(=O)C2CC2)s1)NCc1cccs1 | inactive
88 | CCOC(=O)c1c(NC(=O)COc2ccccc2OCC)sc2c1CC(C)(C)NC2(C)C | 39.8 µM (active)
89 | CC(Nc1nc(-c2ccc(F)cc2)cs1)c1nc2cc(Cl)c(Cl)cc2n1CCCO (stereo not drawn) | 39.8 µM (active)
90 | O=c1oc2cc(O)ccc2cc1S(=O)(=O)c1ccccc1 | inactive
91 | O=C(Cc1ccc(NC2=NC3CS(=O)(=O)CC3S2)cc1)N1CCN(c2ccc(F)cc2)CC1 (stereo not drawn) | inactive
92 | O=C(O)c1ccccc1Nc1ccc([N+](=O)[O-])cc1 | inactive

Row | SMILES | Potency
93 | N=C(N)N/N=C(\c1ccc(F)cc1)c1ccc(C(F)(F)F)cc1 | 5.97 µM (active)
94 | O=C(CSc1nc2ccccc2n1Cc1ccc(Cl)cc1)N/N=C/c1ccc(C(=O)O)cc1 | inactive
95 | COc1cccc(C(=O)Nc2ccc3[nH]c(O)nc3c2)c1OC | inactive
96 | CCCCCCNC(=O)O[C@H]1CN(C(=O)OC(C)C)N(C(=O)OC(C)C)[C@@H]2CN(S(=O)(=O)c3ccc(C)cc3)C[C@]12O | 22.4 µM (active)
97 | O=C(NCC1Cc2cccc(-c3cccnc3)c2O1)c1ccc2cc[nH]c2c1 (stereo not drawn) | inactive
98 | CCOC(=O)C1CCCN(C(=O)c2sc3nc4n(c(=O)c3c2C)CCC4)C1 (stereo not drawn) | inactive
99 | Cc1ccc(Cn2ncc(Cl)c(Cl)c2=O)cc1 | 39.8 µM (active)
100 | Cc1cccn2c(=O)c3cc(C#N)/c(=N\C(=O)c4cccs4)n(CCCOC(C)C)c3nc12 | inactive
101 | O=C(CCCCCn1c(=S)[nH]c2ccc(N3CCOCC3)cc2c1=O)NC1CCN(Cc2ccccc2)CC1 | inactive
102 | COc1ccc(N2C(=O)/C(=C\NNS(=O)(=O)c3ccc(C)cc3)c3ccccc3C2=O)cc1OC | inactive
103 | Cc1ccc(-c2nc3sc(CCNC(=O)c4ccc(Br)o4)c(C)n3n2)cc1 | 35.5 µM (active)
104 | N=c1c(C(=O)NCC2CCCO2)cc2c(=O)n3ccccc3nc2n1CCCO (stereo not drawn) | inactive
105 | COc1ccc2c(Cl)c(C(=O)N/N=C3\CCCC(=O)C3)sc2c1 | inactive
106 | COc1ccc(/C=N/NC(=O)c2cccc(C(F)(F)F)c2)cc1 | inactive
107 | COc1cc(C2C=C(c3cccs3)Nc3ncnn32)cc(OC)c1OC (stereo not drawn) | inactive
108 | O=S(=O)(Nc1nccs1)c1ccc(F)cc1 | inactive
109 | O=C(c1cn(-c2ccccc2)nc1-c1cccnc1)N1CCN(S(=O)(=O)c2ccccc2F)CC1 | inactive
110 | Cc1ccc(NC(=O)Cn2sc3ccccc3c2=O)cc1 | 25.1 µM (active)
111 | CC1C/C(=C/c2ccccn2)C(=O)/C(=C/c2ccccn2)C1 (stereo not drawn) | 11.9 µM (active)
112 | Cc1c(O)ccc2c(CN3CCN(C/C=C/c4ccccc4)CC3)cc(=O)oc12 | inactive
113 | Oc1cc(CSc2ccc(Cl)cc2)nc(-c2ccccn2)n1 | 1.41 µM (active)
